# Screening data: PubChem, National Center for Advancing Translational Sciences (NCATS)
# Pf growth 48h – inhibits P. falciparum growth in the first generation, 48 h | P. falciparum luciferase growth in erythrocytes, 48 h | Potency, µM (series often up to 28.7 µM), inactives show top-dose activity change, negative = inhibition, usual class: inhibitors | 310,000 compounds, 5.9% hits | AID 504832; further: potency means the concentration at half of the fitted maximal effect; on the % scale 0 is the no-effect control and ±100 the full control effect
#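 A one-generation exposure of luciferase-tagged malaria parasites in RPMI 1640/Albumax erythrocyte culture, 37 C and 5% CO2. Inhibition is inferred from decreased luminescence after adding detection reagent.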
# Shiga inhibitor – inhibitors of Shiga toxin in Vero cells; Vero cells, Shiga toxin protein synthesis inhibition reporter; inhibition, % at 38.7 µM; 290,000 compounds, 9.2% hits; AID 2315; in the data active means inhibition mostly above about 28%, no sharp cut-off; inactive means mostly below about 43%; further: 0% is about no effect
# NS1 function inh – influenza NS1 inhibition; Potency, µM (highest dose often 46.1 µM), inactives show top-dose activity, positive = more growth; 270,000 compounds, 0.4% hits; AID 2326; calls by dose curve; further: potency means the concentration at half of the fitted maximal effect; actives are rising curves; nearly all actives have a fitted effect of over 50% in size
#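 Compounds were scored for reversing the slow growth caused by influenza A NS1 in S. cerevisiae, measured by optical density at 600 nm. Assay medium contained 2% galactose at pH 6.0; NS1-free yeast of the same strain were the positive control.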
# SARS PLpro yeast – inhibitors of SARS-CoV papain-like protease in yeast; S. cerevisiae expressing SARS-CoV PLpro, growth rescue; Potency, µM (doses to about 32.9 µM), for the others: at the top dose activity, positive = growth rescue, usual class: activators; 330,000 compounds, 0.19% hits; calls by dose curve; further: potency means the concentration at half of the fitted maximal effect; 0% is about no effect; nearly all actives have a fitted effect of over 55% in size
# Pf growth 96h – inhibits malaria parasite growth, 96 h; P. falciparum luciferase reporter growth, 96 h; Potency, µM (highest dose often 28.7 µM), without a hit: top-dose activity change, negative = inhibition, actives largely listed as inhibitors; 320,000 compounds, 6.9% hits; further: potency means the concentration at half of the fitted maximal effect; on the % scale 0 is the no-effect control and ±100 the full control effect
#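 Two parasite generations (96 h, 37 C, 5% CO2) of compound exposure in infected erythrocytes (0.05% parasitemia, 2% hematocrit). Luciferase-reporter P. falciparum; decreased luminescence indicates inhibited growth, aimed at apicoplast-acting delayed death.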
# CHX counter – affects cycloheximide protein synthesis inhibition readout, counter-screen. cell reporter, cycloheximide protein synthesis inhibition counterscreen. max response, %. 300,000 compounds, 12% hits. AID 2314; in the data active means max response mostly above about 13%, no sharp cut-off; inactive means mostly below about 14%; further: read at 38.3 µM for the half of the compounds with a filed dose; 0% is about no effect
# Starred values were filed as active, the others as inactive; i = inactive; ? = inconclusive; · = no result shown. Compounds with a hit are over-represented: about 21% of the library has one in this group of screens. Unless noted, the call rests on the fitted dose curve; in most records, active means well fitted inhibition curve with a large enough effect; inconclusive means small, poorly fitted or top-dose-only effect, or another doubt; inactive means no such curve, though single readings can be large or run the other way.
SMILES,Pf growth 48h,Shiga inhibitor,NS1 function inh,SARS PLpro yeast,Pf growth 96h,CHX counter
CC1C(=O)C(C)(C)C(=O)OC1c1ccc([N+](=O)[O-])cc1 (configuration not stated),-3%,17,-4%,-3%,13%,5
CCCCOC(=O)c1ccc(NC(=S)N2CCN(c3ncc4c(=O)c(C(=O)O)cn(CC)c4n3)CC2)cc1,2.6µM*,-3,3%,-1%,1.3µM*,-2
COCCn1nnnc1CN(Cc1cc2cc(OC)c(OC)cc2[nH]c1=O)C1CCCC1,0%,-10,-11%,1%,·,8
COc1cc(Cl)c(C)cc1NC(=O)c1ccc(S(C)(=O)=O)cc1,-2%,-8,-1%,-1%,-4%,-2
O=S(=O)(c1cccc(C(F)(F)F)c1)N1CCN(CC(O)COCc2ccccc2)CC1 (configuration not stated),·,·,·,1%,·,·
Oc1c(C=NCc2ccccc2)sc2ccccc12,36%,91*,-9%,-1%,-3%,28*
COc1ccc(-n2cc(CNCC3CCOCC3)c(-c3cccc(F)c3)n2)cc1,?,7,3%,0%,18%,8
O=C(COC(=O)Cc1ccccc1F)Nc1ccc(SC(F)F)cc1,17%,12,-6%,-23%,?,-1
O=C(NCCc1ccc(Cl)cc1)c1ccc(Cn2c(=O)[nH]c3ccccc3c2=O)cc1,?,·,·,4%,?,·
CCCCC(O)(CCCC)C(=O)NN(C(=O)OC)c1ccc(C)cc1,-3%,1,2%,0%,10%,-2
Cc1ccc(OCC(=O)N(C)CC(=O)N(CC(C)C)c2c(N)n(CC(C)C)c(=O)[nH]c2=O)c(C)c1,?,·,·,-5%,?,·
COc1cccc(C2=NOC(C(=O)N3CCOCC3)C2)c1 (configuration not stated),159%,141*,0%,0%,1.7µM*,63*
COc1ccc(C2/C(=C(\O)c3ccc4c(c3)OCCO4)C(=O)C(=O)N2CCCN(C)C)cc1 (configuration not stated),-28%,-23,2%,8%,3%,-8
Cc1ccc(OCC(=O)Nc2c3c(nn2C(C)(C)C)CS(=O)(=O)C3)cc1,5%,-6,-2%,1%,2%,-3
Cc1nn(-c2ccc(C(=O)O)cc2)c(C)c1Cl,53%,58*,-4%,-3%,34%,25*
CCOc1ccccc1-n1nnnc1SC(C)C(=O)OC (configuration not stated),13%,-13,-1%,1%,-11%,4
CCOC(=O)/C=C/c1ccc2oc3ccccc3c(=O)c2c1,236%,76*,-1%,7%,108%,49*
Nc1nc(Nc2ccccc2)nc(N2CCCC2)c1[N+](=O)[O-],-18%,58*,-35%,-1%,-4%,39*
CCOc1ccc(CN(C(=O)c2ccccn2)c2ccc(OC)c(Cl)c2)cc1,10%,64*,-2%,-3%,3%,31
CCO[C@@H]1OC(C(=O)NCc2ccccc2)=C[C@H](c2cn(C(C)=O)c3ccccc23)[C@H]1CCCO,5.2µM*,10,5%,-1%,4.1µM*,-2
Cc1ccc2c(c1)CCCN2CC(=O)Nc1cc(S(=O)(=O)N2CCCC2)ccc1Cl,10µM*,·,·,2%,4.7µM*,·
CN1C(=O)C(=O)/C(=C(/O)c2ccccc2)C1c1ccccc1 (configuration not stated),-7%,2,11%,3%,36%,-3
O=c1c2ccccc2nnn1CSc1nc2ccccc2[nH]1,148%,77*,1%,18%,152%,43*
CC(C)NC(=S)NNc1nc2ccccc2s1,-21%,42,·,18%,?,10
CCOc1ccc(CCNC(=O)c2cccc(S(=O)(=O)N3CCCCC3)c2)cc1OCC,15µM*,·,·,-2%,?,·
CCC(C(=O)Nc1cc(C(=O)O)ccc1C)c1ccccc1 (configuration not stated),20%,-2,5%,0%,41%,-1
O=C(NCCc1ccccc1)c1cccc2c1C(=O)N(C1CCCCC1)C2,?,-6,-1%,-4%,?,-3
Cc1occc1C(=O)NNC(=S)Nc1ccccc1C(F)(F)F,69%,56*,5%,6%,?,26*
